Screening data as filed in PubChem.
KCNQ2 block – rat KCNQ2 potassium channel inhibitors, primary screen, cell-based, CHO-K1, FluxOR thallium flux, B-score; B-score at 10 µM; 20 min; stronger effect = lower value; hit rate 1.1% among 310,000;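 active means fluorescence ratio B-score at most minus 3 library SDs, with starting brightness B-score within 2 library SDs, cut at about -5.5 in these data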
Target sequence (O88943 whole entry, looked up): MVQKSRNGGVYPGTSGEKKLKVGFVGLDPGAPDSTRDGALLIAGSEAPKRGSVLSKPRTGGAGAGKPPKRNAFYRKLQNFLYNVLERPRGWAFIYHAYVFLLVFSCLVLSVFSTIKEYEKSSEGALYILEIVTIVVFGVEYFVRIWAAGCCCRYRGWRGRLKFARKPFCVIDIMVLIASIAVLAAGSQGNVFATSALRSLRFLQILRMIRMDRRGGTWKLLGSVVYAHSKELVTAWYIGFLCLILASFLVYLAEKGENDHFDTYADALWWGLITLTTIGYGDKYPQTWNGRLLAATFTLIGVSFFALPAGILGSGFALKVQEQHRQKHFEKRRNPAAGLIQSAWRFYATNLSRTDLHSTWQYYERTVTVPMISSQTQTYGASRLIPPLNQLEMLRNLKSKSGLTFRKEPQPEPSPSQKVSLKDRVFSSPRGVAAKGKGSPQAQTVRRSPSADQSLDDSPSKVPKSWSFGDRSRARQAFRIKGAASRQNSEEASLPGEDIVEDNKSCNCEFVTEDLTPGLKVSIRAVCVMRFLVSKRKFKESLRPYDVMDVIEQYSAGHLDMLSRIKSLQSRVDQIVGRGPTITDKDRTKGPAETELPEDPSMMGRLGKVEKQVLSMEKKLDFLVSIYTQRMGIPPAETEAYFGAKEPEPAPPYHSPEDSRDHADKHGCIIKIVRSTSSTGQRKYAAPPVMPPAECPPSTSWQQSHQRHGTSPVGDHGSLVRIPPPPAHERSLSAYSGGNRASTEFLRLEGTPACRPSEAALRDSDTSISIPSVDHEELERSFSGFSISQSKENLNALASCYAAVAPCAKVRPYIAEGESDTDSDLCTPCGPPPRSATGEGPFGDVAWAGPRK
KCNQ2 pot – potentiators of rat KCNQ2 potassium channel | hit rate 0.54% among 310,000 | Potassium voltage-gated channel subfamily KQT member 2 (Rattus norvegicus), O88943 | B-score at 10 µM | CHO-K1 KCNQ2, FluxOR thallium flux fluorescence; stronger effect = higher value;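 active means fluorescence ratio B-score at least 3 SD of library B-scores, with initial fluorescence B-score within 3 of them, cut at about 5.3 in these data; same plate scores as AID 2156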;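 further: B-score of peak minus minimum over baseline fluorescence ratio after K+ and Tl+ stimulus; positive B-score means potentiation of KCNQ2 with more thallium influx and brighter signal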
Kir21 confirm – mouse Kir2.1 channel blockers, retest, confirmation, cell-based, FluxOR thallium flux, duplicate | hit rate 41% among 2,300 | shares compounds with KCNQ2 pot | Tl flux remaining, % of negative control (stronger effect = lower value), % at 10 µM | Kir2.1-expressing cells, FluxOR thallium flux fluorescence; stronger effect = lower value;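 active means Primary-screen hit whose thallium flux fell at least 3 control SD below untreated wells in both duplicates, with normal baseline fluorescence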;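 further: 0% = blank wells without stimulus and 100% = stimulated no-compound controls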
HEK293 Tl flux – parental HEK293 activity in Kir2.1 inhibitor counter-screen; AID 2105; FluxOR signal as % of negative control (100 = no effect), % at 10 µM; parental HEK293 cells, FluxOR thallium flux fluorescence; 0% = unstimulated blank wells; hit rate 19% among 2,300; shares compounds with KCNQ2 pot;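 active means dye signal at least 3 control SD above or below untreated wells in both duplicates, raw fluorescence within 3, either direction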;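 further: percent is based on the flux ratio of peak minus minimum fluorescence over baseline F0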
CHO-K1 ctr – nonspecific thallium flux increase in parental CHO-K1, confirmation, counter-screen for KCNQ2 potentiator project, cell-based, FluxOR thallium flux, duplicate | activity increase over 3SD of controls, % at 10 µM | hit rate 43% among 1,200 | parental CHO-K1 cells, FluxOR thallium flux fluorescence; zero = vehicle mean+3SD, 100% = vehicle-minus-blank window | shares compounds with KCNQ2 pot;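 active means signal rise of at least 3 SD above the untreated control mean, in both duplicate wells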;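 further: counter screen of KCNQ2 potentiator hits so any rise reflects channel-independent effects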
KCNQ1 pot spec – human KCNQ1 channel potentiation off-target, confirmation, selectivity assay for KCNQ2 potentiator project, cell-based, CHO, FluxOR thallium flux. shares compounds with KCNQ2 pot. CHO KCNQ1 stable, FluxOR thallium flux fluorescence; beyond 3SD, as % of vehicle-control signal. activation over 3SD threshold, % at 10 µM. hit rate 28% among 1,200. AID 2283, 2010;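 active means fluorescence ratio rise of at least 3 SD of vehicle wells above their mean, in both replicate wells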;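 further: 0% = vehicle mean plus 3 SD and 100% = vehicle minus unstimulated blank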
KCNQ2 pot confirm – rat KCNQ2 channel potentiators, confirmation, cell-based, CHO, FluxOR thallium flux, duplicate. shares compounds with KCNQ2 pot. CHO-KCNQ2 cells, FluxOR thallium flux fluorescence. potentiation, less the hit threshold, % at 10 µM. hit rate 68% among 1,200. AID 2287, 2010;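 active means fluorescence ratio rising 3 SD or more over the vehicle control mean in both replicates, plus primary screen hit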;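 further: peak minus minimum thallium fluorescence divided by baseline after K/Tl stimulus; 0% = vehicle mean plus 3 SD and 100% = vehicle minus unstimulated blank difference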
Kir2-1 sel – mouse Kir2.1 channel activation off-target, confirmation, selectivity assay for KCNQ2 potentiator project, cell-based, HEK293, FluxOR thallium flux | shares compounds with KCNQ2 pot | HEK293 Kir2.1, FluxOR thallium flux fluorescence | activity over 3SD threshold, % at 10 µM | hit rate 2% among 1,200 | AID 2345, 2010;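 active means fluorescence ratio rise of at least 3 SD above the vehicle-control mean, seen in both replicates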;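 further: 0% = vehicle mean plus 3 SD and 100% = vehicle minus no-stimulus blank window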
KCNQ2 W236L MoA – potentiators of retigabine-insensitive KCNQ2 W236L, mechanism study for KCNQ2 potentiator project, cell-based, rat KCNQ2 W236L, CHO, automated patch clamp; shares compounds with KCNQ2 pot; hit rate 10% among 940; AID 2558, 2010; current increase over 3SD of negative controls (%), stronger effect = higher value, % at 25 µM; automated patch clamp current;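 active means current increase at least 3 SD of the untreated controls above them in both duplicate recordings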
Starred values were filed as active, the others as inactive; i = inactive; / = no result shown. A selection: hits, their analogues and other compounds. The true share with any hit is near 1.6%.

SMILES	KCNQ2 block	KCNQ2 pot	Kir21 confirm	HEK293 Tl flux	others
CCCN(C(=O)CSCc1c(C)noc1C)c1c(N)n(Cc2ccccc2)c(=O)[nH]c1=O	i	/	/	/
CN(C(=O)COC(=O)c1nn(C)c(=O)c2ccccc12)c1c(N)n(Cc2ccccc2)c(=O)[nH]c1=O	i	0.22	/	/
CCc1nc(C)cn1S(=O)(=O)c1cc(Cl)c(OC)cc1Cl	i	0.58	58%*	i
CC(C)NC(=O)C1CCN(C2CCN(C(=O)c3cc4c(s3)CCCCC4)CC2)CC1	i	/	/	/
CCOC(=O)C1=C(C)NC(C)=C(C(=O)OCC)C1c1cn(-c2ccccc2)nc1-c1ccco1	i	11*	i	i	CHO-K1 ctr=17*;KCNQ1 pot spec=86*;KCNQ2 pot confirm=-12;Kir2-1 sel=-17
O=c1c2cc(Br)ccc2nc(-c2ccc(Cl)cc2)n1O	i	17*	i	566%*	CHO-K1 ctr=-8;KCNQ1 pot spec=41*;KCNQ2 pot confirm=93*;Kir2-1 sel=15*;KCNQ2 W236L MoA=i
Cn1c2ccccc2c2cc(/C=N/NC(=O)c3cc(O)cc(O)c3)ccc21	i	/	/	/
CCCN1C(=O)/C(=C/c2ccco2)SC1=Nc1ccc(OC)cc1	i	/	/	/
Cc1ccc(N2C(=O)N(CC(=O)Nc3ccccc3C)C(=O)C2C)cc1 (centres undefined)	i	/	/	/
Cc1cccc(NC(=O)C2C3C=CC(O3)C2C(=O)O)c1 (centres undefined)	i	/	/	/
CC1CCCN(Cc2ccc(OCc3ccccc3)cc2)C1 (centres undefined)	i	0.28	/	/
CCOC(=O)c1c(N)sc(-c2ccccc2)c1C	i	/	/	/
CC(NCc1ccc(-c2ccccc2)cc1)C(O)c1ccccc1 (centres undefined)	i	/	/	/
COc1ccc(Cc2noc(CN3CCN(Cc4cccc(Cl)c4)CC3)n2)cc1OC	i	7.2*	i	i	CHO-K1 ctr=43*;KCNQ1 pot spec=-16;KCNQ2 pot confirm=-26;Kir2-1 sel=-14
O=[N+]([O-])c1cc(Br)c(Nc2ccccc2)c([N+](=O)[O-])c1	i	/	/	/
S=c1nc(-c2ccc(Br)cc2)[nH]c2ccccc12	i	26*	i	452%*	CHO-K1 ctr=-3;KCNQ1 pot spec=-4;KCNQ2 pot confirm=40*;Kir2-1 sel=-8;KCNQ2 W236L MoA=i
CCOc1ccccc1NC(=O)CNS(=O)(=O)c1ccc2nc(C)sc2c1	i	0.5	/	/
O=C(NCc1ccccc1)c1cccc(COc2ccc(Cl)cc2)c1	i	/	/	/
Cc1cc(C)c(C)c(S(=O)(=O)N2CCC(C(=O)N3CC(C)CC(C)C3)CC2)c1C (centres undefined)	i	0.66	/	/
COc1ccccc1NC(=O)c1cc(S(=O)(=O)N2CCCC2)cn1C	i	/	/	/
COc1ccc2ccccc2c1CNCc1ccc(C)cc1	i	/	22%*	i
CC1=C(C(N)=O)C(c2cccs2)n2nc(-c3cccc(Cl)c3)nc2N1 (centres undefined)	i	5.8*	i	i	CHO-K1 ctr=53*;KCNQ1 pot spec=-11;KCNQ2 pot confirm=-4;Kir2-1 sel=-38;KCNQ2 W236L MoA=0.9%*
Cc1onc(-c2ccccc2)c1CNS(=O)(=O)c1cccc(Cl)c1	i	0.47	58%*	i
COc1ccc(CC(=O)NC2CCSc3ccccc32)c(OC)c1 (centres undefined)	i	/	72%*	i
CCOc1ccc(-c2cc(N3C(=O)Nc4ccccc4N3O)n[nH]2)cc1	i	0.35	/	/
SMILES	KCNQ2 block	KCNQ2 pot	Kir21 confirm	HEK293 Tl flux	others
O=C(Cc1c[nH]c2ccccc12)Nc1ccc(N2CCOCC2)cc1	i	0.61	/	/
COc1ccc(-c2cn3cccnc3n2)cc1NC(=O)C(C)Oc1ccccc1 (centres undefined)	i	1.5	/	/
Nc1nc(C2CCCN2S(=O)(=O)c2ccc(Cl)cc2)cs1 (centres undefined)	i	1.3	62%*	i
COc1cc(-c2nnc(SCC(=O)N3c4ccccc4Sc4ccccc43)o2)cc(OC)c1OC	i	/	/	/
COc1ccc(/C=N/NC(=O)COc2ccccc2-c2ccccc2)cc1	i	/	/	/
Cc1nnc(NC(=O)CSc2nnc3c(n2)[nH]c2ccc(Br)cc23)s1	i	0.29	/	/
COc1ccc(C)cc1N(CC(=O)NC1CCCC1)C(=O)Cn1nnc(-c2ccc(C)o2)n1	i	/	/	/
COC(=O)c1cc(S(=O)(=O)N2CCCC2=O)c(Cl)cc1Cl	i	/	/	/
CCN(CC)CC#CCC(C)(c1ccccc1)c1ccccc1	i	/	i	i
CCC(CC)CN1C(Nc2ccccc2)=NC[C@@H]1C	i	0.75	/	/
Cc1cc(OCCOCCNCc2ccccc2)ccc1C(C)C	i	2.2	22%*	i
COc1ccc(CN2CCCN(S(=O)(=O)c3ccc(Br)cc3)CC2)cc1	i	/	56%*	i
CC(C)CC(NC(=O)C(NC(=O)C1CCC(=O)N1C(=O)OCc1ccccc1)C(C)C)C(=O)N1CCCC1C(N)=O (centres undefined)	i	0.36	/	/
CCN1CCN(CCOc2cccc(Oc3ccccc3)c2)CC1	i	1.2	/	/
CC(C)(C)OC(=O)N1CCC[C@H]1c1nnc(SCc2c(F)cccc2Cl)o1	i	/	/	/
COc1cccc(C(=O)NNC2=C(C(=O)C(F)(F)F)CCC2)c1	i	6.4*	i	i	CHO-K1 ctr=3.0*;KCNQ1 pot spec=-7;KCNQ2 pot confirm=21*;Kir2-1 sel=-28;KCNQ2 W236L MoA=i
COc1ccc(NC(=O)NCc2ccccn2)c(OC)c1	i	0.07	/	/
CN1CCN(CC(=O)N2c3ccccc3C(C)(c3ccccc3)CC2(C)C)CC1 (centres undefined)	i	/	58%*	i
COC(=O)/C(C#N)=C/c1c(-c2ccccc2)nc2n1CCS2	i	/	/	/
Cc1ccc(-c2nc(NC(=O)CSc3cc(C)c4ccccc4n3)ns2)cc1	i	/	/	/
